Active and inactive are the calls of the source. How the source made its calls: active means hit-call score of the fitted dose curve at least 0.9, where 1 is the maximum; inactive means score below 0.9.

This note sets out measurements from PubChem BioAssay (EPA / NIEHS).

Read-out in the test: CD40, CD40 (gene 958)
The experiment in a line: BSK_SAg_CD40: BioMAP Diversity Plus: SAg Assay for CD40 Biomarker Activity (AID 2283088). As to conditions: primary human HUVEC with PBMC; actives raise or lower the signal. How it is done:
BSK_SAg is a cell-based, multiplexed-readout assay that uses umbilical vein endothelium and peripheral blood mononuclear cells, a human vascular primary cell co-culture, with measurements taken at 24 hours after chemical dosing in a 96-well plate.BSK_SAg_CD40 is one of 10 assay component(s) measured or calculated from the BSK_SAg assay. It is designed to make measurements of enzyme-linked immunosorbent assay, a form of binding reporter, as detected with fluorescence intensity signals by Enzyme-linked immunosorbent assay technology.Data from the assay component BSK_SAg_CD40 was analyzed into 1 assay endpoint. This assay endpoint, BSK_SAg_CD40, was analyzed with bidirectional fitting relative to DMSO as the negative control and baseline of activity. Using a type of binding reporter, gain or loss-of-signal activity can be used to understand changes in the signaling as they relate to the gene CD40. Furthermore, this assay endpoint can be referred to as a primary readout, because this assay has produced multiple assay endpoints where this one serves a signaling function. To generalize the intended target to other relatable targets, this assay endpoint is annotated to the cytokine intended target family, where the subfamily is inflammatory factor.
The levels of cell surface (or secreted, indicated by the prefix "s") biomarker endpoints were measured by ELISA. Overt cytotoxicity to cells in confluent adherent cultures (all systems other than the BT system) was assessed by measuring total protein levels using sulforhodamine B (SRB) staining in parallel cultures at the time of biomarker measurements, indicated as SRB endpoints. For proliferation assays for adherent cell types, individual cell types are cultured at sub-confluence and relative cell numbers quantified by SRB staining at time points optimized for each system (48 h: 3C and CASM3C systems; 72 h: BT and HDF3CGF systems; 96 h: SAg system). SRB was performed by staining cells with 0.1% SRB after fixation with 10% TCA and reading wells at 560 nm.Viability and proliferation of PBMC (T cells) was quantified by Alamar Blue reduction for the SAg and BT systems. For PBMC viability (referred to as PBMC Cytotoxicity within the assay endpoint names), cells were plated (75,000/well in a 96-well plate) and then chemical samples added for 1 h before addition of activators, SEB and TSST-1 (20 ng/mL final concentration each). Cells were incubated for 90 h. Then, Alamar Blue (20 uL/well) (Invitrogen, Cat DAL1100) was added for 6 h, and the plates were read with a fluorescence microplate reader at 546/580 nm (excitation/emission). For PBMC proliferation, cells were plated and activated as above but incubated for only 16 h prior to addition of Alamar Blue. Plates were read after 6 h.
With `C=CN1CCCC1=O`, the outcome was inactive.
The same measure, in the same setting: in the case of `O=C(O)[C@H](O)[C@@H](O)C(=O)O` it was “inactive”; in that of `c1ccc2ncccc2c1`, “inactive”; in that of `Cc1cccc(O)c1C`, “inactive”.
Still for that read-out and setting: the result for `O=S1(=O)CCCO1` reads “inactive”.
One may read the AC50 as the midpoint of the concentration-response curve, whichever way the signal moves. For the compound `Cc1nccn1-c1ccc(Sc2cccc(C3(C(N)=O)CCOCC3)c2)cc1`, the AC50 was 4.56 µM (active).
Regarding `OCc1c[nH]c2ccccc12`, the AC50 was 20 µM (active).
In the case of `CCCc1ccccc1`, the result was inactive.
The same measure, in the same setting: in the case of `C[Si](C)(C)C(F)(F)C(F)(F)C(F)(F)F` it was “inactive”; in that of `O=C(O)c1cccc(C[C@@H]2COc3ccc(OCc4nc5cc(F)ccc5s4)cc3[C@@H]2O)c1`, “inactive”.
Take `COc1cc2c(c(OC)c1OC)-c1ccc(OC)c(=O)cc1[C@@H](NC(C)=O)CC2`: the AC50 was 0.218 µM (active).
Consider `CC1(C)C(=O)N(Cl)C(=O)N1Cl`, for which the outcome was inactive.
Regarding `O=C(O)c1cccc(C(=O)O)c1`, the outcome was inactive.
Still for that read-out and setting: in the case of `S=P(N1CC1)(N1CC1)N1CC1` it was “inactive”.
On the same count and under the same terms, in the case of `CNC(C)=O` it was “inactive”; in that of `Cc1ccc(S(=O)(=O)NC(=O)NN2CCCCCC2)cc1`, “inactive”.
Take `CCOC(N)=O`: the outcome was inactive.
Still for that read-out and setting: the result for `NC(=O)NN=Cc1ccc([N+](=O)[O-])o1` reads “inactive”; that for `CCCCN1C(=O)[C@@H]([C@H](O)C2CCCCC2)NC(=O)C12CCN(Cc1ccc(Oc3ccc(C(=O)O)cc3)cc1)CC2`, “inactive”; that for `OC[C@H]1O[C@@H]2O[C@H]3[C@H](O)[C@@H](O)[C@@H](O[C@H]4[C@H](O)[C@@H](O)[C@@H](O[C@H]5[C@H](O)[C@@H](O)[C@@H](O[C@H]6[C@H](O)[C@@H](O)[C@@H](O[C@H]7[C@H](O)[C@@H](O)[C@@H](O[C@H]1[C@H](O)[C@H]2O)O[C@@H]7CO)O[C@@H]6CO)O[C@@H]5CO)O[C@@H]4CO)O[C@@H]3CO`, “inactive”.
On the same count and under the same terms, in the case of `Nc1ccn([C@@H]2O[C@H](CO)[C@@H](O)[C@@H]2O)c(=O)n1` it was “inactive”.
On to `CCn1nc(C)c2c1C(=O)NCC(c1ccc(O)cc1)=N2`, for which the AC50 is 20 µM (active).
`OCCOCCOCCO`: the outcome was inactive.
On the same count and under the same terms, in the case of `O=S(=O)(O)c1ccc(N=Nc2c(O)ccc3cc(S(=O)(=O)O)ccc23)cc1` it was “inactive”; in that of `CCCCCCCCCC`, “inactive”; in that of `C[C@@H](Oc1ccc(CNC(=O)c2cccnc2Oc2ccc3c(c2)OCO3)c(F)c1)C(=O)O`, “inactive”.
As for `CCCCCCCC/C=C\CCCCCCCC(=O)OC[C@@H](O)[C@H]1OC[C@H](O)[C@H]1O`, the result was inactive.
On the same count and under the same terms, the result for `NNC(=O)c1ccncc1` reads “inactive”.
On the same count and under the same terms, the result for `CC(C)C(=O)Nc1ccc([N+](=O)[O-])c(C(F)(F)F)c1` reads “inactive”; that for `Cn1c(=O)c2[nH]cnc2n(C)c1=O`, “inactive”; that for `OCCC(F)(F)C(F)(F)C(F)(F)C(F)(F)F`, “inactive”.
As for `CC(=O)c1ccccc1`, the outcome was inactive.
`CCCCOC(=O)c1ccccc1`: the outcome was inactive.
Same read-out and setting: in the case of `FC(F)(F)COC(OCC(F)(F)F)OCC(F)(F)F` it was “inactive”.
Take `CCc1ccc(O)c(C(C)(C)C)c1`: the AC50 is 36 µM (active).
As to `NC(N)=O`, the result was inactive.
On the same count and under the same terms, the result for `FC(F)=C(F)C(F)(F)C(F)(F)C(F)(F)C(F)(F)C(F)(F)C(F)(F)F` reads “inactive”; that for `OCC(CO)(CO)CO`, “inactive”; that for `FC(F)C(F)(F)COCC1CO1` (stereo not given), “inactive”.
Turning to `C[C@]12C=CC(=O)C=C1CC[C@H]1[C@@H]3C[C@@H](O)[C@](O)(C(=O)CO)[C@@]3(C)C[C@H](O)[C@@]12F`, the outcome was inactive.
